Measurements from PubChem BioAssay.
Results with a measured potency or affinity are listed apart. Results filed as inconclusive are left out. The source made the active and inactive calls. Unless noted, how the calls were made is not given here.

Key:
[1] = RMG-1 ovarian cancer cell viability loss – cherry-pick, dose response (AID 687029;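 active means signal drop whose fitted half-maximal concentration is at most twice the top valid dose, in every test run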;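 further: cells exposed to compound for 96 hours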)
[2] = IOSE-T80 viability loss, PAX8-independent line – cell-based, cherry-pick, selectivity assay for PAX8 inhibitor project, dose response (AID 687032;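 active means fitted half-maximal concentration for viability loss no higher than twice the top valid dose, in every repeat run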;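 further: cells exposed to compound for 96 h before reading; 0% = neutral control wells and -100% = 2 µM mitoxantrone kill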)
[3] = general cell-killing toxicity readout – plate reader, dry powder samples, cytotoxicity control for PAX8 inhibitor project, dose response (AID 743021)
[4] = CMV-driven luciferase expression suppression in HEK293 – cell-based, luminescence, dry powder, counter-screen for Pax8 inhibitor project, dose response (AID 743020;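 active means signal-lowering compounds whose fitted half-maximal concentration is at or below twice the top tested dose in every run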;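 further: HEK293 cells stably expressing the CMV luciferase reporter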)
[5] = OVCAR8 cell viability loss – plate reader, dry powder samples, PAX8 project, dose response (AID 743197)
[6] = IGROV1 cell killing – plate reader, dry powder samples, PAX8 inhibitor project, dose response (AID 743043);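 further: more negative means fewer viable cells or more cytotoxicity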
[7] = OVCAR-3 cell viability loss – plate reader, dry powder samples, PAX8 inhibitor project, dose response (AID 743044); details: max activity: at 35 µM, hits give low values unless noted
[8] = toxicity toward immortalized ovarian surface epithelium – cell-based, plate reader, dry powder samples, cytotoxicity control for PAX8 inhibitor project, dose response (AID 743045);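 further: 0% = neutral control median and -100% = positive control median; more negative values mean more cell killing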
[9] = A2780 cell killing – plate reader, dry powder samples, cytotoxicity control, dose response (AID 743046);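 further: 0% = neutral control wells and -100% = cytotoxic reference compound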

Measured: max activity

COc1cc(-c2cnc3c(NC=O)cc(-c4ccc(C)cc4)cn23)cc(OC)c1OC
inactive: [1] | [2] | [3]

CC(C)(C)C(=O)Nc1ccc(NC(=O)c2ccco2)nc1
inactive: [1] | [2] | [3]

COc1cc(OC)c(NC2=CC(=O)C(=O)c3ccccc32)cc1Cl
inactive: [1] | [2] | [3]

O=C(Nc1ccc([N+](=O)[O-])cc1)Nc1nc(-c2ccc(Cl)s2)cs1
inactive: [1] | [2] | [3]

N#Cc1c(N)n(C2OC(CO)C(O)C2O)c2ncnc(N)c12 (centres undefined)
inactive: [1] | [2] | [3]

C#CCN(C[C@@H]1[C@@H](OC(=O)NCc2ccc(OC)c(OC)c2)[C@@H](OC(=O)NCc2ccc(OC)c(OC)c2)Cn2c(=O)ccc(=O)n21)S(=O)(=O)c1ccc(C)cc1
inactive: [1] | [2] | [3]

Cc1ccc(C(=O)c2cc([N+](=O)[O-])ccc2N2CCCCC2)cc1
inactive: [1] | [2] | [3]

Oc1c(I)cc(I)c2cccnc12
inactive: [1] | [2] | [3]

C=C1C(=O)O[C@@H]2C[C@@H](C)[C@@H]3C=CC(=O)[C@@]3(C)[C@@H](OC(C)=O)[C@H]12
inactive: [1] | [2] | [3]

N#C[C@H]1[C@@H](c2ccc(C#Cc3ccc(F)cc3)cc2)[C@H](CO)N1C(=O)Nc1ccc(F)cc1
inactive: [1] | [2] | [4] | [5]

CC(=O)OC1CCC2(C)C(CCC3C4CC=C(C(C)=O)C4(C)OC(=O)CC32)C1 (centres undefined)
inactive: [1] | [2] | [3]

O=C(O)CCCN1C(=O)/C(=C\C(Cl)=C\c2ccccc2)SC1=S
inactive: [1] | [2] | [3]

Cc1cccc(C2(c3cccc(C)c3)CC2C(=O)Nc2ccc([N+](=O)[O-])cc2O)c1 (centres undefined)
inactive: [1] | [2] | [3]

O=C(CCCN1C(=O)/C(=C\c2cccc(Br)c2)SC1=S)Nc1cccnc1
inactive: [1] | [2] | [3]

C[C@H]1CCCCO[C@H](CN(C)C(=O)Nc2ccc(C(F)(F)F)cc2)[C@@H](C)CN([C@@H](C)CO)C(=O)c2cc(NS(=O)(=O)c3ccc(Cl)cc3)ccc2O1
inactive: [1] | [2] | [3]

COc1cc(/C=N/NS(=O)(=O)c2ccc(C)cc2)ccc1OCc1ccc(C(=O)O)cc1
inactive: [1] | [2] | [3]

NC(=O)c1ccsc1NC(=O)c1ccc([N+](=O)[O-])o1
inactive: [1] | [2] | [3]

Cc1ccc(S(=O)(=O)Nc2ccc3c(c2)C(=O)N([C@H](C)CO)C[C@H](C)[C@@H](CN(C)Cc2ccc(C(F)(F)F)cc2)OCCCC[C@H](C)O3)cc1
inactive: [1] | [2] | [3]

C[C@@H]1CCCCO[C@@H](CN(C)CC2CCCCC2)[C@H](C)CN([C@H](C)CO)C(=O)c2cc(NS(=O)(=O)c3ccc(Cl)cc3)ccc2O1
inactive: [1] | [2] | [3]

Cn1nnnc1Sc1ncnc2scc(-c3cccc(F)c3)c12
inactive: [1] | [2] | [3]

CC(=NNC(=S)N1CCC1)c1ccccn1
inactive: [1] | [2] | [3]

Cc1[nH]c2ccccc2c(=O)c1C(=O)/C=C/c1ccccc1
inactive: [1] | [2] | [3]

Cn1cc(C2=C(c3ccc(Cl)cc3Cl)C(=O)NC2=O)c2ccccc21
inactive: [1] | [2] | [3]

CC(=NNC(=S)N1CCN(C2CCCCCC2)CC1)c1ccccn1
inactive: [1] | [2] | [3]

Cc1cccc(C)c1NS(=O)(=O)c1ccc(-c2cnc(C3CC3)o2)cc1
inactive: [1] | [2] | [3]

Oc1ccc(N=Nc2ccccc2C(F)(F)F)c2cccnc12
inactive: [1] | [2] | [3]

N#CC1(NC(=O)Cn2ncc(Cl)c(Cl)c2=O)CCCCC1
inactive: [1] | [2] | [3]

CC1CCN(CCc2nc3cc(NS(=O)(=O)c4ccccc4)ccc3n2C)CC1
inactive: [1] | [2] | [3]

CCOCCCNC(=O)c1ccc2c(c1)N=C(CC)c1cc(Br)ccc1S2
inactive: [1] | [2] | [3]

COC(=O)c1ccccc1-c1c2ccc(=N)cc-2oc2cc(N)ccc12
inactive: [1] | [2] | [3]

CC(=O)N1CCc2c(sc(NC(=O)c3ccc([N+](=O)[O-])o3)c2C#N)C1
inactive: [1] | [2] | [3]

COc1cc(NC(=O)Cn2ncc(Cl)c(Cl)c2=O)c(C)cc1[N+](=O)[O-]
inactive: [1] | [2] | [3]

N#Cc1cccc(-c2ccc(C3[C@@H]4CN(C(=O)C5CC5)C[C@H]3N4)cc2)c1 (some centres undefined)
inactive: [1] | [2] | [3]

CN[C@H]1CCc2cc(OC)c(OC)c(OC)c2-c2ccc(OC)c(=O)cc21
inactive: [1] | [2] | [3]

CC[C@@]1(O)C(=O)OCc2c1cc1n(c2=O)Cc2cc3c(N)cccc3nc2-1
inactive: [1] | [2] | [3]

C=CCNC(=S)N/N=C(\C)c1ccccn1
inactive: [1] | [2] | [3]

CCS(=O)(=O)c1ncc(Cl)c(C(=O)Nc2ccc(S(=O)(=O)N3CCCC(C)C3)cc2)n1 (centres undefined)
inactive: [1] | [2] | [3]

COc1ccc(C(=O)NN(C)c2nc(C(F)(F)F)nc3ccccc23)cc1
inactive: [1] | [2] | [3]

O=C(NCCN1C(=O)S/C(=C\c2ccc(OC(F)F)cc2)C1=O)c1cnccn1
inactive: [1] | [2] | [3]

CCC(=O)OCCNc1cc(Sc2nccn2C)c2nonc2c1[N+](=O)[O-]
inactive: [1] | [2] | [3]

CCS(=O)(=O)N1Cc2ccccc2CC1C(=O)Nc1nnc(SCc2c(Cl)cccc2Cl)s1 (centres undefined)
inactive: [1] | [2] | [3]

CC(C)(C)OC(=O)NCCCC[C@H](NC(=O)c1[nH]cnc1C(=O)N[C@@H](Cc1ccccc1)C(=O)OC(C)(C)C)C(=O)OC(C)(C)C
inactive: [1] | [2] | [3]

COc1cc(/C=C2\COC/C(=C\c3cc(OC)c(OC)c(OC)c3)C2=O)cc(OC)c1OC
inactive: [1] | [2] | [3]

COc1c(C=O)c2c(c(OC)c1OC)-c1ccc(OC)c(=O)cc1C(NC(C)=O)CC2 (centres undefined)
inactive: [1] | [2] | [3]

Oc1ccc2ccccc2c1N=Nc1nccs1
inactive: [1] | [2] | [3]

Cc1ccc(C)c(CSC2=NCCN2C(=O)Cc2ccc([N+](=O)[O-])cc2)c1
inactive: [1] | [2] | [3]

COc1cc(/C=N\NC(=O)c2ccc(-c3ccccc3)cc2)cc(OC)c1OC(C)=O
inactive: [1] | [2] | [3]

C=C1C(=O)[C@]23C[C@H]1CCC2[C@]1(C)CCC[C@@](C)(C(=O)O)C1C[C@@H]3O (some centres undefined)
inactive: [1] | [2] | [3]

O=c1c(Cl)c(Cl)cnn1Cc1nnc(-c2ccccc2Br)o1
inactive: [1] | [2] | [3]

CNC[C@@H](CC1CCCCC1)NC[C@H](CC(C)C)NCCc1cccc(C(F)(F)F)c1
inactive: [1] | [2] | [3]

CCOC(=O)c1cnc2ccc(C(=O)OC)cc2c1Nc1ccc(C(=O)O)cc1
inactive: [1] | [2] | [3]

CC(C)N1CCc2c(sc(NC(=O)c3ccc([N+](=O)[O-])o3)c2C(N)=O)C1
inactive: [1] | [2] | [3]

Cn1nnnc1Sc1ncnc2scc(-c3cccc4c3sc3ccccc34)c12
inactive: [1] | [2] | [3]

Cc1ccc(S(=O)(=O)N(C)C[C@@H]2Oc3ccc(NC(=O)Nc4ccc(C(F)(F)F)cc4)cc3CC(=O)N([C@H](C)CO)C[C@@H]2C)cc1
inactive: [1] | [2] | [3]

Cc1ccc(S(=O)(=O)CCC(=O)c2ccc(F)cc2)cc1
inactive: [1] | [2] | [3]

CC(=O)NC(c1ccc2ccccc2c1)c1ccc2cccnc2c1O (centres undefined)
inactive: [1] | [2] | [3]

Cc1ccc2nc(C)cc(Nc3ccc([N+](=O)[O-])cc3)c2c1
inactive: [1] | [2] | [3]

CCOC(=O)c1cnn(CCOC(=O)c2cccc(F)c2)c1NC(=O)c1cccc(F)c1
inactive: [1] | [2] | [3]

C[C@H]1CCCCO[C@H](CN(C)C(=O)Nc2ccc(C(F)(F)F)cc2)[C@@H](C)CN([C@@H](C)CO)C(=O)c2cc(NC(=O)Nc3ccc(F)cc3)ccc2O1
inactive: [1] | [2] | [3] | [6]

COc1ccc(OC)c(-c2nnc3n2N=C(c2ccc(OC)c(OC4CCOC4)c2)CS3)c1 (centres undefined)
inactive: [1] | [2] | [3]

CCOc1ccc(CCN2C(=S)N([C@@H](Cc3ccc(O)cc3)CN3CCC[C@@H]3CN3C(=S)NC[C@@H]3CC(C)C)C[C@@H]2Cc2ccc(O)cc2)cc1
inactive: [1] | [2] | [3]

COc1ccccc1NS(=O)(=O)c1cccc(C(=O)N/N=C/c2ccc([N+](=O)[O-])o2)c1
inactive: [1] | [2] | [3]

CCC1(O)C(=O)OCc2c1cc1n(c2=O)Cc2cc3c(N)cccc3nc2-1 (centres undefined)
inactive: [1] | [2] | [3]

COc1ccccc1-n1cc([C@@H]2C[C@H]3CN(c4ccccc4)C(=O)[C@]34CCCN24)cn1
inactive: [1] | [2] | [3]

CS(=O)(=O)Nc1ccc2c(c1)[C@@H]1C[C@@H](CC(=O)NCc3ccc(Oc4ccccc4)cc3)O[C@@H](CO)[C@@H]1O2
inactive: [1] | [2] | [3]

CC(C)C(=O)N1CCN(c2ccc(NC(=O)c3ccc([N+](=O)[O-])o3)cc2)CC1
inactive: [1] | [2] | [3]

O=C(C[C@H]1C[C@@H]2c3cc(NS(=O)(=O)c4ccc(F)cc4)ccc3O[C@@H]2[C@@H](CO)O1)NCc1ccc(Oc2ccccc2)cc1
inactive: [1] | [2] | [3] | [6] | [7] 26.4% | [8] | [9] | [5]

C[C@@H]1CCCCO[C@H](CN(C)C(=O)Nc2ccc(C(F)(F)F)cc2)[C@@H](C)CN([C@@H](C)CO)C(=O)c2cc(NS(=O)(=O)c3ccc(F)cc3)ccc2O1
inactive: [1] | [2] | [3] | [6] | [7] 19.5% [at 4.2 µM, hits give low values] | [8] | [9]

C[C@H]1CCCCO[C@@H](CN(C)Cc2ccc(C(F)(F)F)cc2)[C@@H](C)CN([C@@H](C)CO)C(=O)c2cc(NC(=O)Nc3ccc(F)cc3)ccc2O1
not listed: [4] | [5] | [7]
inactive: all other assays above

C[C@@H]1CCCCO[C@@H](CN(C)C(=O)Nc2ccc(F)cc2)[C@H](C)CN([C@@H](C)CO)C(=O)c2cc(NC(=O)Nc3ccc(C(F)(F)F)cc3)ccc2O1
inactive: [1] | [2] | [3] | [6] | [7] -4.11% | [8] | [9] | [5]
